Measured values from PubChem BioAssay (NCI).
Compounds without any hit were thinned out: in the full panel of roughly 83,000, 20% have a hit.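 For each line, cells grew in 96-well plates with the test compound present at a single concentration for 48 hours.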 Unmarked numbers belong to inactive results. Active and inactive are the calls of the source. Rule for the calls: active = growth percent below 10; inactive = the rest.

System: MCF7 breast
Test: NCI-60 one-dose screen, 48 h (100 = growth as untreated, 0 = no growth, -100 = all killed)
Settings: 10 µM unless noted

Question: For `Cc1cc(=O)[nH]c(/C(=N/Nc2ccccc2)C(=O)c2ccc(Cl)cc2)n1`, which growth is on record?
Answer: 90.1%

Question: `COc1cc(C2=NN(C=O)C(c3cccc(Nc4ccnc5cc(Cl)ccc45)c3)C2)cc(OC)c1OC` (stereo not given) was tested. Which growth did it give?
Answer: 68.8%

Question: `Cc1cc(C(=O)Nc2ccc3cc(CN4CCOCC4)ccc3n2)c(C)n1-c1ccccc1` was tested. Which growth did it give?
Answer: 7.41% (active)

Question: For `O=C(Nc1cccc(Cl)c1)Nc1cccc(Cl)c1`, which growth is on record?
Answer: 64.3%

Question: Which growth does the source give for `COc1cc2c(cc1OC)C(=O)/C(=C/c1cccc(OCC(=O)c3ccccc3)c1)C2` here?
Answer: 60.7%

Question: `CN(C)c1ccc(-n2nc3ccccc3n2)cc1` was tested. Which growth did it give?
Answer: 89.9%

Question: How did the growth turn out when `N[C@H](CS)C(=O)O` was run?
Answer: 87.9%

Question: Which growth does the source give for `CCOc1cc(/C=C/C(=O)C(C(=O)/C=C/c2ccc(OC(=O)CNc3nnc(C)s3)c(OCC)c2)C(=O)CNc2nnc(C)s2)ccc1OC(=O)CNc1nnc(C)s1` here?
Answer: -6.02% (active)

Question: How did the growth turn out when `CC[C@H]1CN2CCc3cc(OC)c(OC)cc3C2C[C@@H]1CC1NCCc2cc(OC)c(OC)cc21` (stereo not given in full) was run?
Answer: -2.18% (active)

Question: `COc1ccc(N2CCN(CC(=O)N3CCN(c4nnc(-c5ccc(Cl)cc5)c(-c5ccc(Cl)cc5)n4)CC3)CC2)cc1` was tested. Which growth did it give?
Answer: 37.3%

Question: With `O=C(COc1ccc(/C=C2\Oc3ccc4ccccc4c3C2=O)cc1)c1ccc(Cl)cc1` as the molecule, how does the growth read?
Answer: 58.5%

Question: For `Cc1nn(-c2nc3ccccc3s2)c(C)c1Oc1ccccc1O`, which growth is on record?
Answer: 81.7%

Question: For `CCSc1ncc(Br)c(Sc2nc(N)nc3nc[nH]c23)n1`, which growth is on record?
Answer: 47%

Question: With `COc1ccc(C2=NN(C=O)C(c3cccc(Nc4ccnc5cc(Cl)ccc45)c3)C2)cc1` (stereo not given) as the molecule, how does the growth read?
Answer: 15.7%

Question: For `CCOC(=O)Nc1ccc2c3c(cccc13)-c1ccccc1-2`, which growth is on record?
Answer: 15.8%

Question: Which growth does the source give for `CCCCCCCC[Si](OCC)(OCC)OCC` here?
Answer: 98.3%

Question: How did the growth turn out when `COC(=O)[C@H](Cc1cnc[nH]1)NC(=O)[C@@H](NC(=O)Nc1cc(C(F)(F)F)cc(C(F)(F)F)c1)C(C)C` was run?
Answer: -53.1% [100 µM] (active)

Question: For `CCOC(=O)c1sc(NC(=O)COc2cccc(/C=C3\CCc4cc(OC)ccc4C3=O)c2)nc1C`, which growth is on record?
Answer: 18.9%

Question: With `NS(=O)(=O)N(c1cc(C(F)(F)F)cc(C(F)(F)F)c1)C1CCN(Cc2ccc(C(F)(F)F)cc2)CC1` as the molecule, how does the growth read?
Answer: 9.31% (active)

Question: With `CCOC(CNCc1cc(C)c2[nH]c3ccccc3c2c1C)OCC` as the molecule, how does the growth read?
Answer: 81.3%

Question: For `COc1ccc2cc(-c3nc4ccccc4[nH]3)c(=O)oc2c1`, which growth is on record?
Answer: 89.3%

Question: How did the growth turn out when `O=C(O)C1CCN(S(=O)(=O)c2ccc(-c3ccccc3)cc2)CC1` was run?
Answer: 101%

Question: How did the growth turn out when `CNCCCn1c2c(c3ccc(F)cc3c1=O)C(=O)c1cc(OC)cnc1-2` was run?
Answer: 0.0252% (active)

Question: Which growth does the source give for `Oc1c(Cl)cc(Cl)c(Cl)c1Cc1c(O)c(Cl)cc(Cl)c1Cl` here?
Answer: 10.3%

Question: How did the growth turn out when `COc1cc(/C=N/NC(=O)c2ccc(C(F)(F)F)nc2Nc2cc(Cl)ccc2C)cc(OC)c1OC` was run?
Answer: 104%

Question: With `O=C(Nc1nc2ccc(OC(F)(F)F)cc2s1)c1ccc(F)cc1` as the molecule, how does the growth read?
Answer: -0.0548% (active)

Question: How did the growth turn out when `COc1cc(/C(Cl)=C/C=C/C(=O)c2c(C)[n+]([O-])c3ccc(Cl)cc3[n+]2[O-])cc(OC)c1OC` was run?
Answer: 0.61% (active)

Question: Which growth does the source give for `COc1ccc2nc(-c3ccc(Cl)cc3)cc(-c3nnc(SCC(=O)Nc4ccc(C(C)=O)cc4)n3-c3ccccc3)c2c1` here?
Answer: 100%

Question: For `CC1Cc2ccccc2N1C(=O)c1ccc(C(=O)c2ccccc2)cc1` (stereo not given), which growth is on record?
Answer: 103%

Question: Which growth does the source give for `O=C(O)c1ccc(CNS(=O)(=O)c2ccc3ccccc3c2)cc1` here?
Answer: 107%

Question: For `CCCCNCCCN(CCCC)CCCNCCCC`, which growth is on record?
Answer: 95.8%

Question: How did the growth turn out when `CC(=O)Nc1cc(C(c2ccccc2)c2ccccc2)cc(C(c2ccccc2)c2ccccc2)c1C` was run?
Answer: 41.3%

Question: With `C[C@H]1O[C@@H](O[C@H]2[C@@H](O)C[C@H](O[C@H]3[C@@H](O)C[C@H](O[C@H]4CC[C@]5(C)C6C[C@@H](O)[C@]7(C)[C@@H](C8=CC(=O)OC8)CC[C@]7(O)C6CC[C@@H]5C4)O[C@@H]3C)O[C@@H]2C)C[C@H](O)[C@@H]1O` (stereo not given in full) as the molecule, how does the growth read?
Answer: -26.5% (active)

Question: How did the growth turn out when `CC[N+](CCCCCCCCCC[N+](CC)(c1ccccn1)c1ccccn1)(c1ccccn1)c1ccccn1` was run?
Answer: 7.81% (active)

Question: Which growth does the source give for `NS(=O)(=O)c1ccc(-n2ncc3c(SCc4ccccc4)ncnc32)cc1` here?
Answer: 98.7%

Question: How did the growth turn out when `O=C(CN1CCN(c2ccc(Cl)cc2)CC1)N1CCN(c2nnc(-c3ccc(Cl)cc3)c(-c3ccc(Cl)cc3)n2)CC1` was run?
Answer: 56.7%

Question: How did the growth turn out when `Cc1nn(-c2ccccc2)c2nc(N)c(C3=NCCO3)nc12` was run?
Answer: 83.6%

Question: Which growth does the source give for `C/C(=C\CCc1ccoc1)CC/C=C(\C)CCCN1CCOCC1` here?
Answer: 28.1%

Question: `O=C1c2cccc(NCCN=Cc3ccccc3O)c2C(=O)c2c(NCCN=Cc3ccccc3O)cccc21` was tested. Which growth did it give?
Answer: 3.69% (active)

Question: Which growth does the source give for `CCCn1c(N)c(C(=O)CNc2ccc(I)cc2)c(=O)[nH]c1=O` here?
Answer: 57.1%
